Holding throughout (experiment): log2 fold change, soluble protein after heating vs DMSO (PISA); higher = thermal stabilisation; K562 cells, 10 uM, 30 min; active = over 0.2 and 3.5 SD of the protein, either way, in both replicates (recomputed)
One test addresses YAE1 (UniProt Q9NRH1). The procedure, abridged: (§1)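 Thermal stability values are relative to control samples and come from duplicates. They are expressed as log2 fold changes. For measurement, K562 cells (2×10^6 cells/mL) received 10 μM compound for 30 min, and aliquots were heated for 3 min over 48°C-58°C, pooled, and extracted at 4°C in PBS with 0.5% NP-40. Soluble protein, the supernatant after 21,000xg for 90 min, was quantified by TMTpro 16plex LC-MS/MS with equalised channel sums.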

The next test deals with YBX1 (UniProt P67809). The procedure, abridged:
as §1

Another test addresses YES1 (UniProt P07947). The procedure, abridged:
as §1

In a further test the target is YIPF4 (UniProt Q9BSR8). The procedure, abridged: as §1
The target in the next test is YIPF5 isoform 3 (UniProt Q969M3). Summed up: as §1
A further test deals with YIPF6 (UniProt Q96EC8). Summed up: as §1
Another test concerns the target YLPM1 (UniProt P49750). The procedure, abridged:
as §1

For a further test, the target named is YOD1 (UniProt Q5VVQ6). The procedure, abridged: as §1
The target of another test is YPEL5 (UniProt P62699). Summed up:
as §1

The full data set covers some 7,900 targets. This sample favours those with a hit. About 0.6% of all pairs of compound and target were hits. Unmarked numbers belong to inactive results.

YIPF4, sequence (Q9BSR8 whole entry, looked up, canonical isoform): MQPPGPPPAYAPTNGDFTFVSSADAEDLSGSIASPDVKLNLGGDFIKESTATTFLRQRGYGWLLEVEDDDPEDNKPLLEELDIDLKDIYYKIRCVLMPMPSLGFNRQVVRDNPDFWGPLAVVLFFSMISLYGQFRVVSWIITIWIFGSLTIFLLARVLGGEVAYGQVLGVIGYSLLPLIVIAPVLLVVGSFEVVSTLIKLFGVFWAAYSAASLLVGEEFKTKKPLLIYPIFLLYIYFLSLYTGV
YLPM1, sequence (P49750 whole entry, looked up): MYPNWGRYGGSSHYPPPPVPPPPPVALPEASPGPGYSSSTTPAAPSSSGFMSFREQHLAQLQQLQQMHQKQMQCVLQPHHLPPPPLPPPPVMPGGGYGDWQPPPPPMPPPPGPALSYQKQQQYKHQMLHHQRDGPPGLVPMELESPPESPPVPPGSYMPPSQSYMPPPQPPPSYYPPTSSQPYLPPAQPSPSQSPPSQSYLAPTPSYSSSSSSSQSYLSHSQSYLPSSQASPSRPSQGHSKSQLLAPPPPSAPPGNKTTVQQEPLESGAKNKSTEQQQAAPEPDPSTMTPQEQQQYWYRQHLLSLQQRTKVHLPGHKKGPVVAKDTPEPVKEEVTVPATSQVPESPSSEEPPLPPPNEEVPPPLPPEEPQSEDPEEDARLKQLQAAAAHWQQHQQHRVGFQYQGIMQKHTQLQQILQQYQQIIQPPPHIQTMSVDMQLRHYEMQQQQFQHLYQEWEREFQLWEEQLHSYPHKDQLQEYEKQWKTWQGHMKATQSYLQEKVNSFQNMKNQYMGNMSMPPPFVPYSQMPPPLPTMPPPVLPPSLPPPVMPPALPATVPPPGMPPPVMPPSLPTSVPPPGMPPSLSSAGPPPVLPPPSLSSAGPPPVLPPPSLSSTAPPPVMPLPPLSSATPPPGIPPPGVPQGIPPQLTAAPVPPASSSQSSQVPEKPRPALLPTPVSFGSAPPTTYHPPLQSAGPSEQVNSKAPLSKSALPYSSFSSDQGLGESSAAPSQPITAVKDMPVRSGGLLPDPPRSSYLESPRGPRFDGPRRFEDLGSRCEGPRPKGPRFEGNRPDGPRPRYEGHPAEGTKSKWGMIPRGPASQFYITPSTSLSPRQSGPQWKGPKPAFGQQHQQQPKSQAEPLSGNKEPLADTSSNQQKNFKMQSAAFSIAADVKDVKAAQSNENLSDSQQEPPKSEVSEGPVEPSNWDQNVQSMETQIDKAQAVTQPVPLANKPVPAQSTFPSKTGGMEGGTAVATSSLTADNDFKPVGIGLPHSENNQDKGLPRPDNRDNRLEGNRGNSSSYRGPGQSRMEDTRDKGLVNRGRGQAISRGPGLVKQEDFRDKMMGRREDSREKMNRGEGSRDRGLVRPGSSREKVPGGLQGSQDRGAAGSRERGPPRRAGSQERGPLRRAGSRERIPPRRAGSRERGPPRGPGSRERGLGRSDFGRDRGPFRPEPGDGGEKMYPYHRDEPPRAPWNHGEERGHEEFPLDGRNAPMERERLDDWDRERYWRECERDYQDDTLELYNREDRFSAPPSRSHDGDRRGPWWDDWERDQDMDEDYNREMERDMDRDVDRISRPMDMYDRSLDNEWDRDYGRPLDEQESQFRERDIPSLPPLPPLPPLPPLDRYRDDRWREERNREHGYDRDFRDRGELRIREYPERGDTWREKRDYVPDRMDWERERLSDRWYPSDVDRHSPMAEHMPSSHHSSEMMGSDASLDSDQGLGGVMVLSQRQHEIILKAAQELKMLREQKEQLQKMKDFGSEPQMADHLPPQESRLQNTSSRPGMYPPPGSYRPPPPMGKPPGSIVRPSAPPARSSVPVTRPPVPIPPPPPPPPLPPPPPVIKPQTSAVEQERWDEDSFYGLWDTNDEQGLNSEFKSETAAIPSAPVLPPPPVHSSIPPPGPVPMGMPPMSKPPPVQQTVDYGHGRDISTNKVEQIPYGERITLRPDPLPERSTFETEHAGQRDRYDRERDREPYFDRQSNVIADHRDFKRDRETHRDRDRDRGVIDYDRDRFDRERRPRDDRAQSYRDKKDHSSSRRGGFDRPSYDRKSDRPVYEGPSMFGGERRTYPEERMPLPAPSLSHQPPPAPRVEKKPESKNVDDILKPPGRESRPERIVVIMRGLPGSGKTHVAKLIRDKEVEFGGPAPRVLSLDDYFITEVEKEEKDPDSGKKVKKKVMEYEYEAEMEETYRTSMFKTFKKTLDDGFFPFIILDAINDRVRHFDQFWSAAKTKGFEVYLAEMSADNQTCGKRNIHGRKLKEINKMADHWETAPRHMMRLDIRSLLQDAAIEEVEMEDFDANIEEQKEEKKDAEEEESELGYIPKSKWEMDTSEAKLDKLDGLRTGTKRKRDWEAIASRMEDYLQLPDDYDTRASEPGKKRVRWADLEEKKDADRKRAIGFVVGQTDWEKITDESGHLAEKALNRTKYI
YES1, sequence (P07947 whole entry, looked up): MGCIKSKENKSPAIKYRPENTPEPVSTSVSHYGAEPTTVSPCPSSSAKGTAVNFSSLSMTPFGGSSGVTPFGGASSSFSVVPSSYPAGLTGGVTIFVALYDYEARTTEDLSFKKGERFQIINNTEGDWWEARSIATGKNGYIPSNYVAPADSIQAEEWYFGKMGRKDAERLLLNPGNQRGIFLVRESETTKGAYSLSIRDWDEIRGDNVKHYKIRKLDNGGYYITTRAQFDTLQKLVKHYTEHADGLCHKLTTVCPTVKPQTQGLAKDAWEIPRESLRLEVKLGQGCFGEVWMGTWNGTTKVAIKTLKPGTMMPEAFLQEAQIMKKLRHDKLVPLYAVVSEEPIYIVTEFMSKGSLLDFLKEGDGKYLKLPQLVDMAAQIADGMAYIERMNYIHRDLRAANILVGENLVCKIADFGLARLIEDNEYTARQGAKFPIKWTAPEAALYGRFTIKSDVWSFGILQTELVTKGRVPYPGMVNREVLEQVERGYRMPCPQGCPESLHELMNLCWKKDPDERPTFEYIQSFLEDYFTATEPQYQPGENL
YAE1, sequence (Q9NRH1 whole entry, looked up): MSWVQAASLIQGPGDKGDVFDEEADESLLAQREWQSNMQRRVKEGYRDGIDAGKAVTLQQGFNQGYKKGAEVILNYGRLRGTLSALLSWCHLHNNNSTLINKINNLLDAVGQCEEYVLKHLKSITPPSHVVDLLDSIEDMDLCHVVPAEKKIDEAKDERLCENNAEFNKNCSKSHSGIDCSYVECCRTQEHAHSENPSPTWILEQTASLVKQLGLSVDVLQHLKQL
YPEL5, sequence (P62699 whole entry, looked up): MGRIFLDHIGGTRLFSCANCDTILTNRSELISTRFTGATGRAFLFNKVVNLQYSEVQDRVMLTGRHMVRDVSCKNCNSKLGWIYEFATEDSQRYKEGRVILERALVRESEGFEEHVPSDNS
YOD1, sequence (Q5VVQ6 whole entry, looked up): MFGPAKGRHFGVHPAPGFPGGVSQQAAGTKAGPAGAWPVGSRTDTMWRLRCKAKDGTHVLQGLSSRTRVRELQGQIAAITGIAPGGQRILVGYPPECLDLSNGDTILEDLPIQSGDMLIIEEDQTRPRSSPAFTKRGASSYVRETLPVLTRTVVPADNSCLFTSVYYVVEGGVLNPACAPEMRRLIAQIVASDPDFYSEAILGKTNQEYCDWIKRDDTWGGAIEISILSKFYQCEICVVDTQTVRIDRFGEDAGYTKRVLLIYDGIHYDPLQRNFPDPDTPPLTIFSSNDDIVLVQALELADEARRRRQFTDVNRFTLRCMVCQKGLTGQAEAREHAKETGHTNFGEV
YIPF5 isoform 3, sequence (Q969M3 whole entry, looked up, canonical isoform): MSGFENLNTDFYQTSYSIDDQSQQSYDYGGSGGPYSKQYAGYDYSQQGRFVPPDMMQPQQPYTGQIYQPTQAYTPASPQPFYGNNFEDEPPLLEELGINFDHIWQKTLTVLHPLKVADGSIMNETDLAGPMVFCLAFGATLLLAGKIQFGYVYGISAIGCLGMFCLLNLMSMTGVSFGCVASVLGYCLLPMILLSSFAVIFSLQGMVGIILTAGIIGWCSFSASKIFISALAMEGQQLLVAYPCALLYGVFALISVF
YBX1, sequence (P67809 whole entry, looked up): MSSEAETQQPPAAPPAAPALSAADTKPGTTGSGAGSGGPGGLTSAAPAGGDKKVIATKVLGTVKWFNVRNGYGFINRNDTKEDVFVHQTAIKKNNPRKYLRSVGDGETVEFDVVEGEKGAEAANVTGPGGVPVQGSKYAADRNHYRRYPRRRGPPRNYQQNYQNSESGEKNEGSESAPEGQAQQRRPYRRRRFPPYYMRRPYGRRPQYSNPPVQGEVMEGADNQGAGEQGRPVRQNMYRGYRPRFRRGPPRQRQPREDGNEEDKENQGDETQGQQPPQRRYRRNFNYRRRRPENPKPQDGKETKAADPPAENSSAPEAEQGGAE
YIPF6, sequence (Q96EC8 whole entry, looked up): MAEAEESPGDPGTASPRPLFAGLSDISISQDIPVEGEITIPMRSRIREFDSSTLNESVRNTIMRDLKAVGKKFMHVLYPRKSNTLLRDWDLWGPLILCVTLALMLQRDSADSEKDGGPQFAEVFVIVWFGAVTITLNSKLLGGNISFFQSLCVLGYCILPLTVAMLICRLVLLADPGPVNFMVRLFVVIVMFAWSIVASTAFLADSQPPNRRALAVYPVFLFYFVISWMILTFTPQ

On to `CC[C@H](C)n1cc(C)c2c(C(=O)NCc3c(C)cc(C)[nH]c3=O)cc(-c3ccc(N4CCNCC4)nc3)cc21`, for which the log2 fold change with YAE1 is 0.02; in the test with YBX1 it was -0.063; with YES1, 0.112; in the test with YIPF4 it was -0.016; with YIPF5 isoform 3 it was -0.041; with YIPF6, -0.039. Moreover, the values for the log2 fold change with YLPM1, in the test with YOD1 and in the test with YPEL5 were 0.067, 0.081 and 0.109, respectively.

As for `NC1(c2ccc(-c3nc4ccn5c(=O)[nH]nc5c4cc3-c3ccccc3)cc2)CCC1`, the log2 fold change in the test with YAE1 was 0.086; in the test with YBX1 it was 0.306; in the test with YES1, -0.012; with YIPF4, -0.01; with YIPF5 isoform 3, 0.017; with YIPF6, -0.024. Moreover, the log2 fold change with YLPM1 was -0.046; in the test with YOD1, -0.138; with YPEL5, -0.026.

As for `Cc1nc(Nc2n[nH]c3c2CN(C(=O)N[C@H](CN(C)C)c2ccccc2)C3(C)C)c2sccc2n1`, the log2 fold change is 0.104 with YAE1; 0.149 in the test with YBX1; -0.746 (active) with YES1; 0.004 with YIPF4; 0.016 with YIPF5 isoform 3; -0.042 with YIPF6. Besides, the log2 fold change with YLPM1 was -0.075; with YOD1, -0.089; with YPEL5, -0.118.

As to `CCCS(=O)(=O)Nc1ccc(F)c(C(=O)c2c[nH]c3ncc(Cl)cc23)c1F`, the log2 fold change in the test with YAE1 is -0.037; in the test with YBX1 it was -0.137; with YES1, -0.217; with YIPF4, -0.01; in the test with YIPF5 isoform 3, -0.096; with YIPF6 it was 0.004. The log2 fold change with YLPM1 is 0.047; with YOD1 it was 0.033; with YPEL5 it was -0.127.

For the compound `NC(=O)c1ccc2nc(-c3ccc(Oc4ccc(Cl)cc4)cc3)[nH]c2c1`, the log2 fold change with YAE1 is 0; with YBX1, -0.033; with YES1, 0.049; with YIPF4, -0.039; with YIPF5 isoform 3, 0.012; in the test with YIPF6 it was 0.005. The results for the log2 fold change in the test with YLPM1, in the test with YOD1 and with YPEL5 were 0.033, 0.019 and -0.021, respectively.

Consider `c1cn2cc(-c3ccc4cn[nH]c4c3)nc(Nc3ccc(N4CCOCC4)cc3)c2n1` [entospletinib], for which the log2 fold change in the test with YAE1 is -0.07; with YBX1 it was 0.162; in the test with YES1 it was -0.219; with YIPF4, -0.015; in the test with YIPF5 isoform 3, -0.161; with YIPF6 it was -0.046. For the same compound, the log2 fold change in the test with YLPM1 is -0.105; in the test with YOD1, -0.013; with YPEL5, 0.009.

For the compound `O=C(O)c1ccc2c(c1)nc(Nc1cccc(Cl)c1)c1ccncc12` [silmitasertib], the log2 fold change with YAE1 is -0.009; with YBX1, 0.125; with YES1 it was 0.004; with YIPF4, -0.006; in the test with YIPF5 isoform 3, 0; with YIPF6, 0.02. For the same compound, the log2 fold change with YLPM1 was -0.009; in the test with YOD1 it was 0.021; with YPEL5, 0.116.

As to `CN1CCN(c2nc(C3=C(c4c[nH]c5ccccc45)C(=O)NC3=O)c3ccccc3n2)CC1` [sotrastaurin], the log2 fold change with YAE1 is 0.074; with YBX1, 0.016; in the test with YIPF4 it was 0.113; with YIPF5 isoform 3 it was 0.034; in the test with YIPF6 it was -0.648 (active); with YLPM1 it was 0.021. Also, the log2 fold change in the test with YOD1 is 0.034; with YPEL5, -0.102.

Consider `Cn1cc(-c2ccc3nnc(C(F)(F)c4ccc5ncccc5c4)n3n2)cn1`, for which the log2 fold change is 0.043 with YAE1; -0.136 with YBX1; 0.008 with YES1; 0.108 with YIPF4; 0.12 with YIPF5 isoform 3; 0.032 in the test with YIPF6. The values for the log2 fold change in the test with YLPM1, with YOD1 and with YPEL5 were 0.031, 0.057 and -0.071, respectively.

In the case of `CC[C@@H]1C(=O)N(C)c2cnc(Nc3ccc(C(=O)NC4CCN(C)CC4)cc3OC)nc2N1C1CCCC1`, the log2 fold change in the test with YAE1 is -0.022; in the test with YBX1, 0.262; with YES1, 0.129; with YIPF4 it was 0.022; with YIPF5 isoform 3 it was 0.088; in the test with YIPF6, -0.001. The log2 fold change in the test with YLPM1 is -0.016; with YOD1, -0.099; with YPEL5, 0.024.

Consider `NC(=O)Nc1cc(-c2cccc(F)c2)sc1C(=O)N[C@H]1CCCNC1`, for which the log2 fold change in the test with YAE1 is -0.023; in the test with YBX1, 0.025; with YIPF4, 0.066; in the test with YIPF5 isoform 3 it was 0.023; in the test with YIPF6, -0.081; in the test with YLPM1 it was -0.023. In addition, the log2 fold change was -0.079 in the test with YOD1 and 0.114 in the test with YPEL5.

For the compound `COC(=O)N[C@@H](C)CNc1nccc(-c2cn(C(C)C)nc2-c2cc(Cl)cc(NS(C)(=O)=O)c2F)n1` [encorafenib], the log2 fold change with YAE1 was 0.007; with YBX1 it was 0.041; in the test with YES1 it was 0.242; with YIPF4, -0.038; in the test with YIPF5 isoform 3 it was 0.012; in the test with YIPF6 it was -0.042. Further, the log2 fold change with YLPM1 is 0.052; with YOD1 it was 0.02; with YPEL5, -0.001.

Turning to `CS(=O)(=O)c1ccc(-c2cnc(N)c(C(=O)Nc3ccccc3)n2)cc1`, the log2 fold change with YAE1 is 0.011; in the test with YBX1, -0.101; in the test with YIPF4, 0.013; with YIPF5 isoform 3, -0.093; with YIPF6, 0.199; with YLPM1, -0.051. The log2 fold change in the test with YOD1 was 0.117; with YPEL5, 0.152.

With `CC[C@H](C)[C@H](NC(=O)[C@H]([C@@H](C)CC)N(C)C(C)=O)C(=O)N[C@H](C(=O)N[C@@H](CC(C)C)C(=O)[C@@]1(C)CO1)[C@@H](C)O` [epoxomicin], the log2 fold change was 0.118 with YAE1; -0.191 with YBX1; 0.009 in the test with YES1; -0.005 with YIPF4; 0.023 with YIPF5 isoform 3; 0.013 with YIPF6. The log2 fold change was 0.059 in the test with YLPM1, 0.051 with YOD1 and -0.052 with YPEL5.

Turning to `CN1CCN(CCOc2cc(OC3CCOCC3)c3c(Nc4c(Cl)ccc5c4OCO5)ncnc3c2)CC1` [saracatinib], the log2 fold change was 0.025 with YAE1; -0.027 with YBX1; -0.551 (active) in the test with YES1; 0.072 with YIPF4; 0.007 with YIPF5 isoform 3; -0.023 with YIPF6. Moreover, the values for the log2 fold change with YLPM1, in the test with YOD1 and with YPEL5 were 0, -0.034 and 0.069, respectively.

The values above are taken from the supplement of paper PMC10849652.
